Hits are enriched below; roughly 0.3% of the tested compounds scored in any of these assays.
NPYLR7 ag: mosquito NPYLR7 agonism; HEK293T NPYLR7/Galpha15, GCaMP6s calcium fluorescence; activation, % at 10 µM; 270,000 compounds, 0.15% hits; in the data active = activation above about 40%;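 also: 0% = vehicle and 100% = reference agonist at the receptor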
hcGAS lum: human cGAS inhibition; recombinant h-cGAS, ATP depletion, Kinase-Glo luminescence; AID 1259398; inhibition, % at 12.5 µM; 290,000 compounds, 0.081% hits;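 also: 0% = vehicle reaction and 100% = reaction without DNA for no activity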
mcGAS lum: mouse cGAS inhibition by luminescence; Q8C6L5; 160,000 compounds, 0.15% hits; AID 1259399; recombinant cGAS, Kinase-Glo ATP depletion luminescence; inhibition, % at 12.5 µM;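 also: 0% = negative control wells and 100% = reference inhibitor with no enzyme activity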
Target sequence (Q8C6L5 whole entry, looked up): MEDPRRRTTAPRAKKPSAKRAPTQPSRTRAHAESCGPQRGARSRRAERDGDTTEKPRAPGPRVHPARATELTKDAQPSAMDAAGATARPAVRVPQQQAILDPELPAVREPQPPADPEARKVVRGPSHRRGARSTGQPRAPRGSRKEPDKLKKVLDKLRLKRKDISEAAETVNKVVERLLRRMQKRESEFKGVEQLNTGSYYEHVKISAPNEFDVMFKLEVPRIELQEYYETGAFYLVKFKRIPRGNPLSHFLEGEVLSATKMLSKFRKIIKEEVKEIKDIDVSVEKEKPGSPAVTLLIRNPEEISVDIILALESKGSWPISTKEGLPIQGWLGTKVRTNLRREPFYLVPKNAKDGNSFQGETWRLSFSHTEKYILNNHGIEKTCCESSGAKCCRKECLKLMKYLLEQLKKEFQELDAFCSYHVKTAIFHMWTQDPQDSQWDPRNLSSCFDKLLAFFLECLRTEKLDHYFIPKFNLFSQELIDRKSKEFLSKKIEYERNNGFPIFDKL
Active calls of the source: *; · = no result given; ! = not active in a repeat. Rule as the data show it, unless noted: active = inhibition above about 40%; inactive = the rest.

SMILES	NPYLR7 ag	hcGAS lum	mcGAS lum
O=C1c2ccc(O)c(O)c2C(=O)c2c(O)ccc(O)c21	·	47*	79*
NC(Cc1ccc(Cl)cc1)C(=O)O (stereo unspecified)	-7	-3	-5
Cc1ccc2oc(=O)n(CC(=O)NC3CCC(n4cnnc4)CC3)c2c1 (stereo unspecified)	3	-3	-11
CCCNC(=O)N1CCN(c2nc3c(s2)CN(C(=O)CC)CC3)CC1	·	-6	-6
C=CCn1c(SCc2ccc(C(=O)Nc3ccc(OC)cc3)cc2)nnc1-c1ccccc1Cl	-1	-4	-6
CCOC(=O)c1[nH]c2c([N+](=O)[O-])cc(OCC)cc2c1CCN1C(=O)c2ccccc2C1=O	-7	-2	69*
O=C(O)c1ccc(O)c(-c2ccccc2)c1	10	1	·
Nc1nnc(-c2n[nH]c(=O)c3ccccc23)s1	4	4	·
O=C1c2cccc3c(Nc4ccccc4)ccc(c23)C(=O)N1c1ccccc1	53*	-5	-5
N#C/C(=C\c1ccc(O)c(O)c1)C(=O)c1ccc(O)c(O)c1	16	19	15
Cc1nc2ncccc2cc1C(=O)N1CCC2(CCNC(=O)CC2)CC1	55*	-2	·
CN(Cc1ccc(N(C)C)cc1)C(=O)c1ccc(N2CCCS2(=O)=O)cc1	-9	1	·
CCCN(CC(=O)Nc1ccc2c(c1)OCO2)C(C)c1ccccc1Br (stereo unspecified)	6	-10	·
COc1ccc(C2=NN(C(=O)CN3CCC4(CC3)OCCO4)C(c3ccccc3OC)C2)cc1 (stereo unspecified)	14	78*	-3
O=C1CCCN1CCCN1CC(C(=O)N2CCN(c3ccccc3Cl)CC2)CCC1=O (stereo unspecified)	3	-6	-10
CCN(CC)C(=O)Cn1cc(SCC(=O)NCc2ccc(C)cc2)c2ccccc21	-3	-6	-7
COc1cccc2c1C(=O)c1c(O)c3c(c(O)c1C2=O)C[C@@](O)(C(=O)CO)C[C@@H]3OC1C[C@H](N)[C@H](O)[C@H](C)O1 (stereo partly specified)	·	57*	·
Cc1cc(=O)n2[nH]c(C)c(-c3ccc(F)cc3)c2n1	0	-1	·
CCN1C(=Cc2cc(C)[n+](CCOC)c(C)c2)Sc2ccccc21	124*	4	·
CSc1ncc(CN[C@H](C)c2ccc(C)cc2)c(N2CCCC2)n1	13	-7	-5
Cc1ccc2nc(Cn3cnc4c(Cl)cc(Cl)cc4c3=O)cc(=O)n2c1	61*	-4	·
CCCCC(=O)Nc1cc([N+](=O)[O-])ccc1OC	1	-5	·
O=C(O)CN1C(=O)/C(=C\c2ccc(OC(=O)c3ccc(Cl)cc3)cc2)SC1=S	20	9	1
CC1=NN(c2cccc(C(=O)O)c2)C(=O)/C1=C\c1ccc(-c2cc([N+](=O)[O-])ccc2O)o1	-17	5	8
CN(CCNC(=O)c1ccc(-n2cccc2)cc1)S(C)(=O)=O	-1	-4	·
SMILES	NPYLR7 ag	hcGAS lum	mcGAS lum
COc1ccc(-c2nc(CN(C)C(C)c3nccs3)c(C)o2)cc1C (stereo unspecified)	17	-5	·
CCCCN(CC(=O)Nc1c(-c2ccccc2)c(C)nn1-c1ccc(OC)cc1)C(=O)Nc1ccc(C(=O)OCC)cc1	0	6	1
CCCOc1ccc(C=O)c(O)c1	1	2	·
Cn1cc(C(NC2CCN(C3CCCC3)CC2)C2CC(O)C2)cn1 (stereo unspecified)	·	-7	-4
O=C(Cn1cc(C(F)(F)F)cc(Cl)c1=O)c1ccc2[nH]c(=O)[nH]c2c1	2	-11	-6
CN(C)CCCN1c2ccccc2Sc2ccc(C(F)(F)F)cc21	9	-3	-6
O=C(NCc1ccc(Cl)cc1)c1cc(=O)c(OCc2ccc(F)cc2)co1	1	-10	·
Cc1ccc(-c2ccnc3c(C(=O)O)cnn23)o1	20	-7	·
O=C(CN1CCc2ccccc2C1)N1N=C(c2ccccc2F)CC1c1ccc(Cl)cc1 (stereo unspecified)	15	60*	-3
CCOC(=O)c1ccc(NC(=O)CSc2nc(=O)n(CCN(C)C)c3c2CCC3)cc1	-2	-3	-8
Cc1ncc(CNC(=O)N2CCC(C(C)C)CC2)s1	2	-4	·
COc1cc(C(=O)C=Cc2cc(OC)c(O)c([N+](=O)[O-])c2)ccc1O	-8	-7	·
COc1ccc(OCC(O)CN(CCC(C)C)Cc2cccc(OC)c2)cc1 (stereo unspecified)	25	-1	79*
CCN=c1cc2oc3cc(NCC)c(C)cc3c(-c3ccccc3C(=O)OCC)c-2cc1C	159*	-29	-20
COCCN(Cc1cccc(OC)c1)CC(O)COc1ccc(OC)cc1 (stereo unspecified)	11	-1	-2
O=C(CCl)Nc1ccc([N+](=O)[O-])cc1Cl	-1	-7	60*
Nc1ccc(/C=C/c2nc3ccccc3o2)cc1	2	-1	-2
O=C(O)CN(CC(=O)O)Cc1cc2c(-c3ccccc3C(=O)O)c3cc(CN(CC(=O)O)CC(=O)O)c(=O)cc-3oc2cc1O	·	-3	-1
CC(C)CNC(=O)CN(C)C(=O)c1csc(Nc2cc(Cl)ccc2Cl)n1	3	166*	·
COc1ccccc1CCNC(=O)c1ccc(Cn2c(C)nc3ccccc32)o1	64*	-3	·
CN(Cc1cc(C(C)(C)C)n[nH]1)c1nc(CCN)nc2ccccc12	·	-6	·
COc1cc(-c2cc(C(F)(F)F)cc3[nH]cnc23)cc(OC)c1OC	7	-3	-17
CC(C)c1cc(C(=O)N2CCn3c(C(N)=O)cnc3C2)cs1	-2	-2	-19
O=C(NC1CSc2c1nc1ccccc1c2C(=O)O)c1ccccc1 (stereo unspecified)	2	41*	·
N#CC1C(=N)SC(=N)C(C#N)C1c1ccccc1F (stereo unspecified)	47*!	68*!	59*
SMILES	NPYLR7 ag	hcGAS lum	mcGAS lum
COc1cccc(CN2CCCn3cccc3C2c2cc(F)ccc2F)c1OC (stereo unspecified)	2	-2	-4
Cc1cc(C)c(Cn2ccnc2CN(Cc2cccnc2)C(=O)C2CC2)c(C)c1	8	-5	-5
CC(C)N1CCc2c(sc(NC(=O)C3CC3)c2-c2nc3ccccc3s2)C1	166*	45*	32
CCCCC(=O)Oc1ccccc1C(=O)O	·	-6	-5
Cc1cccc(NS(=O)(=O)c2cc(S(C)(=O)=O)ccc2Cl)c1C	5	-6	·
COc1ccc(-n2c(Cc3ccccc3)nnc2SCCCC(=O)N2CCN(C(=O)c3ccc(Cl)c(Cl)c3)C(C)C2)cc1 (stereo unspecified)	18	-2	-4
COC(=O)C1=C(C)NC(C)=C(C(=O)OC)C1c1ccccc1[N+](=O)[O-]	14	17	51*
COc1ccc(CN2COc3ccc4c(c3C2)O/C(=C\c2ccncc2)C4=O)cc1	23	-7	-6
Cc1cccc(C2=N/C(=C\c3cc4cc5c6c(c4oc3=O)CCCN6CCC5)C(=O)O2)c1	117*	-7	-7
COc1cc(C)c(CN2CCN(Cc3nc4cc(Cl)ccc4c(=O)[nH]3)CC2)cc1OC	5	0	·
Cc1nccn1CCn1nc(C2CCNCC2)n(Cc2ccccc2)c1=O	-5	-5	·
CCCCCCCC(=O)Nc1ccc(-n2nc(OC)nc2-c2ccccc2C)cc1	-1	1	0
Cc1cc(-c2ccccc2)cc2c3ccccc3c3ccccc3[n+]12	-6	41*	27
N#CC1C(=N)SC(=N)C(C#N)C1c1cccs1 (stereo unspecified)	27	74*	70*
O=C(CN1CCCC(O)(CO)CC1)NCc1ccccn1 (stereo unspecified)	-2	-11	-10

High-throughput results deposited in PubChem by Fisher Drug Discovery Resource Center.
